Measured values as given in the supplement of paper PMC6555819.

What was measured:
Test in all cases: PBM binding z-score (relative to random genomic background probes); higher = stronger binding; sequences stand for … in GC…GCGATTGACAGCGTAGAATGAAGG
[1] = system: PPARg:RXRa DBDmut IVT, anti-RXR (DBD mutation: RXRa K156A/R161A, NR concentration 270 nM, RXRa partner concentration 90 nM)
In short: (§1)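 Binding z-scores take random background probes as their reference. They come from custom Agilent 4×180K protein-binding microarrays incubated 1 h with ligand-free nuclear receptor dimers, with antibodies against each partner (one per run) detecting binding. Scanned fluorescence was regression-normalized.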

[2] = system: PPARg:RXRa IVT, anti-PPARg (NR concentration 270 nM, RXRa partner concentration 90 nM)
In short: as §1

[3] = system: PPARg DBDmut:RXRa IVT, anti-PPARg (DBD mutation: PPARg1 K132A/R137A, NR concentration 270 nM, RXRa partner concentration 90 nM)
In short: as §1

[4] = system: PPARg DBDmut IVT, anti-PPARg (DBD mutation: PPARg1 K132A/R137A, NR concentration 270 nM)
In short: as §1

[5] = system: PPARg homodimer (NR concentration 180 nM)
In short: as §1

[6] = system: PXR:RXRa (NR concentration 270 nM, RXRa partner concentration 90 nM)
In short: as §1

[7] = system: PXR homodimer (NR concentration 270 nM)
In short: as §1

[8] = system: RARa homodimer (NR concentration 270 nM)
In short: as §1

[9] = system: RARb:RXRa (NR concentration 270 nM, RXRa partner concentration 90 nM)
In short: as §1

[10] = system: RARb homodimer (NR concentration 270 nM)
In short: as §1

[11] = system: RARg:RXRa (NR concentration 270 nM, RXRa partner concentration 90 nM)
In short: as §1

[12] = system: RARg homodimer (NR concentration 270 nM)
In short: as §1

[13] = system: RXRa DBDmut IVT, anti-RXR (DBD mutation: RXRa K156A/R161A, NR concentration 90 nM)
In short: as §1

[14] = system: RXRa homodimer (NR concentration 180 nM)
In short: as §1

[15] = system: THRa:RXRa (NR concentration 90 nM, RXRa partner concentration 90 nM)
In short: as §1

[16] = system: THRa homodimer (NR concentration 90 nM)
In short: as §1

[17] = system: VDR homodimer (NR concentration 270 nM)
In short: as §1

[18] = system: VDR:RXRa (NR concentration 270 nM, RXRa partner concentration 90 nM)
In short: as §1

Sequence	PBM binding z-score [1]	PBM binding z-score [2]	PBM binding z-score [3]	PBM binding z-score [4]	PBM binding z-score [5]	PBM binding z-score [6]	PBM binding z-score [7]	PBM binding z-score [8]	PBM binding z-score [9]	PBM binding z-score [10]	PBM binding z-score [11]	PBM binding z-score [12]	PBM binding z-score [13]	PBM binding z-score [14]	PBM binding z-score [15]	PBM binding z-score [16]	PBM binding z-score [17]	PBM binding z-score [18]
CGTCCAAGGTCAAAGGTCAGTAAAGAGATGACGG	4.06	5.78	0.533	0.691	4.4	7.16	1.34	4.03	5.99	5.42	8.65	8.13	3.88	10.4	4.82	2.37	3.52	
TAGCCTAGGTCATGGGCCAGTTTACCACGCGAAC	1.76	3.27	-0.261	-0.602	1.68	2.12	-0.368	-0.379	3.82	3.04	4.68	4.8	0.567	4	3.22	1.42	0.669	
ATCTCTAGGTAAAGGTCAGTGAAAGATCGATAGA	3.45	4.2	1.29	1.49	3.73	3.35	1.1	2.88	4.53	4.26	4.52	5.13	0.521	4.35	2.98	0.87	1.17	
CGTCCAAGGTCAAGGTGAGTGAAAGAGACTCGAA	3.35	3.92	0.375	0.105	3.6	3.6	0.642	1.04	5.22	3.64	5.92	6.65	3.37	6.02	3.8	2.86	1.94	
CGAACGAGGTCAGAACAGGACAGTGAAGGATGAT	3.38	4.26	0.826	0.461	1.39	3.87	0.676	0.667	4.4	3.19	4.63	4.76	3	4.37		1.37	2.1	
CAAACTAGGTCACCGGAAAGTCAAAGTCCGCATG	8.88	9.33	3.21	3.47	2.67	2.14	0.0377	0.631	4.72	3.86	5.17	5.86	2.01	3.89	3.54	1.8	0.741	
CGTCCAAGGTCAATGCTAGGTCACTGAAAGCATT	3.52	4.42	0.503	0.266	8.59	5.45	2.08	2.19	5.33	5.18	7.94	6.93	3.59	5.56		3.87	3.43	
CGTCAAAGTTCAACTAAGGTAACTTAAAGCACGC	0.256	2.36	0.726	1.28	3.17	5.71	4.62	1.76	5.39	4.27	5.75	6.52	4.71	4.83	5.38	1.52	4.08	
CTCGAAAGGTCGAGCTCAGGTGAGTATACCAAAC	0.787	1.71	1.15	0.22	2.06	2.86	-0.325	0.256	4.2	2.85	4.89	4.58	1.39	4.04	4.03	0.791	0.31	
TTACCAAGGTGAAAGGTCATTGATGCACGCCTTG	2.98	6.12	1.63	2.28	5.67	6.35	2.25	2.09	4.86	4.75	6.91	5.06	1.85		4.42	1.64	3.32	
ATCCAAAGGTCGAGGTGAGTATAGAGAAAGGGAA	0.646	2.87	1.42	1.42	1.71	2.84	0.536	1.18	4.43	3.21	4.69	4.83	1.19	5.1	3.07	1.07	1.09	
CGTCCAAGGTCAGATAGGTCAGTGAATGCCGAGT	1.9	2.41	-0.168	0.165	2.95	4.33	4.32	1.22	5.1	4.84	5.45	6.04	3.06	4.4	3.73	1.92	3.28	
CCTACGGGGCCAAAGGTCATTGATTCCAATGCTC	1.49	5.33	-0.65	-0.159	5.46	6.24	2.59	2.51	4.72	4.5	6.59	5.24	1.86		3.78	0.564	2.99	
TCATATAGGTCAAAGGTGAAAGTCGGTGTGGTAA	8.06	7.84	1.77	2.53	3.28	5.31	1.13	1.6	4.89	4.1	7.06	5.46	2.48		3.74	0.997	1.49	
CAAACTAGGTCAAAGGTCAAAGTTGAGCCAACCA	8.56	9.49	2.5	3.77	3.75	7.31	1.83	2.12	5.96	5.46	9.07	7.7	3.35	10.5	4.95	1.92	3.15	
ACTAGTTGTTCAGCTGAGGTCACACACAATTCGG	0.514	2.19	0.853	0.948	2.16	4.83	1.87	1.09	3.28	4.34	3.72	3.35	1.54	4.16	4.65	5.2	2.84	
CCTTACGGGTCACGGGGTTATAGCACGACGAGCG	3.39	5.93	4.69	3.61	8.52	5.66	0.491	2.14	4.72	3.7	6.74	5.54	1.77		4	0.91	2.44	5.75
CCTTGCGGGTCACTGACAGGTTATAGCATTTGGA	4.94	5.29	-0.0944	-0.215	2	3.05	-0.0222	0.173	3.63	2.97	5.46	4.17	1.77	4.49	2.8	0.354	0.664	
CCGACTGGGTCAAAGGTTACCATACTCAGTACGA	6.05	7.26	1.18	0.000446	1.89	5.14	-0.223	0.785	4.1	3.42	5.88	4.13	1.23		3.62	0.418	0.82	
CAAACTAGGTCACAGAGGTCGAAGTCCGTGCGTA	8.27	8.42	2.27	0.791	2.22	4.41	3.65	0.511	4.35	4.46	5.11	5.68	2.1	4.51	4.03	2	3.88	
GATCCAGGGTCAGCTAGAGGCCAGAGTATGGAAA	0.393	1.96	-0.6	-0.817	1.89	3.27	-0.25	-0.417	4.24	3.27	6.7	4.6	0.756	4.34	3.09	-0.172	0.674	
CACACTAGGTCAAGAGGTCAAAGTCCGCTTCCCG	7.22	7.67	2.76	1.84	7.46	6.33	3.75	3.81	5.28	5.71	8.04	7.49	3.09	8.05	4.5	3.03	4.78	
TCTTGTAGATCAAAGGTTAAGACAGCCGAAGCCT	2.1	3.94	1.03	0.9	1.28	2.12	-0.0752	0.276	1.91	1.45	1.94	1.05	0.925	3.08	1.24	-0.0838	0.141	
CCTGCTAGGTCAAGGGTCAGCTAAAGCAGCTCGC	4.08	5.78	0.536	-0.955	2.95	4.65	0.026	0.368	4.96	4.91	6.68	6.43	1.48	7.49	3.95	1.24	1.03	
ATCGAAAGGTCGAAGGTCAGTATACCCACCCGAA	0.724	3.24	0.938	0.568	2.47	5.13	0.812	1.68	4.54	4.11	6.01	5.42	1.78		3.31	0.706	1.51	
CGTCCAAGGTCATAGGAGGTCACTGAAGACAGAT	3.85	5.27	1.24	1.12	5.21	7.29	6.78	3.25	5.39	5.4	7.13	7.45	4.05	7.22	5.37	3.68	5.28	
CCTTACGGGTCAAGGTTATATCACGGGTGGTACG	1.74	3.78	0.607	0.522	2.64	3.63	0.951	0.89	4.15	3.52	4.98	4.79	0.822	5.52	3.11	0.96	1.54	
TCATATAGGTAAAAGGTCAAAGTCGGTGTGGTAA	5.65	6.93	2.69	3	5.82	5.94	2.41	4.73	4.88	4.74	6.62	5.95	2.5		3.85	1.47	3.09	
CCTTACGGGTCAAGGTAATAGCACGGGTGGTACG	1.83	3.41	0.176	-0.496	1.93	2.54	0.213	0.734	4.1	2.82	4.6	4.42	0.648	4.79	2.66	0.382	0.423	
ACTAACAGGCCAAGGGTCACTCAAGATTAGTCCG	0.923	3.21	0.489	-0.189	3.04	3.56	0.163	1.2	3.57	4.08	4.46	4.16	1.23	4.7	2.9	0.619	1.46	
